The results in this text go back to PubChem BioAssay AID411 (National Center for Advancing Translational Sciences (NCATS), 2006).

Molecules are shown by their SMILES. The whole screen tested about 72,000 compounds, of which about 1,600 (2.2%) were called active. The full list was thinned out, with actives kept by preference. Unmarked numbers belong to inactive results. Calls follow the shape of the dose curve; as a rule, active = well fitted inhibition curve with a large enough effect; inconclusive = small, poorly fitted or top-dose-only effect; inactive = flat fitted curve, though single readings scatter.
% is scaled to controls: 0 for no effect and ±100 for the full control effect; potency is read from the fitted curve at half-maximal effect.

The target in the assay is Luciferin 4-monooxygenase (Photinus pyralis) (UniProt P08659). Kind of assay: qHTS Assay for Inhibitors of Firefly Luciferase. Also: nearly all actives have a fitted effect of over 40% in size. Conditions: purified firefly luciferase, luminescence, 8 min; series mostly up to 57.1 µM; activity change, negative = inhibition: at the top concentration. On the procedure: To aid in the interpretation of high-throughput screening (HTS) results derived from luciferase-based assays, we used quantitative HTS, an approach that defines the concentration-response behavior of each library sample, to profile the ATP-dependent luciferase from Photinus pyralis against more than 72 000 samples. Luciferase (PKLight, Cambrex Corporation) was assayed for its ability to generate light using ATP and luciferin as substrates. The ATP concentration in the assay (10 uM) was within the linear range of enzyme activity for the assay conditions used. See following reference for further details: [1] Auld DS, Southall NT, Jadhav A, Johnson RL, Diller DJ, Simeonov A, Austin CP, Inglese J. Characterization of chemical libraries for luciferase inhibitory activity. J Med Chem. 2008 Apr 24;51(8):2372-86. Auld DS, Zhang YQ, Southall NT, Rai G, Landsman M, Maclure J, Langevin D, Thomas CJ, Austin CP, Inglese J. A Basis for Reduced Chemical Library Inhibition of Firefly Luciferase Obtained from Directed Evolution. J. Med. Chem., 2009, 52 (5), pp 1450#1458 [3] Auld DS, Thorne N, Nguyen DT, Inglese J. A specific mechanism for nonspecific activation in reporter-gene assays. ACS Chem Biol. 2008 Aug 15;3(8):463-70. Auld DS, Thorne N, Maguire WF, Inglese J. Mechanism of PTC124 activity in cell-based luciferase assays of nonsense codon suppression. Proc Natl Acad Sci U S A. 2009 Mar 3;106(9):3585-90. Inglese J, Auld DS, Jadhav A, Johnson RL, Simeonov A, Yasgar A, Zheng W, Austin CP. Quantitative high-throughput screening: a titration-based approach that efficiently identifies biological activities in large chemical libraries. Proc Natl Acad Sci U S A. 2006 Aug 1;103(31):11473-8.
Chain of Luciferin 4-monooxygenase (Photinus pyralis) (P08659 whole entry, looked up): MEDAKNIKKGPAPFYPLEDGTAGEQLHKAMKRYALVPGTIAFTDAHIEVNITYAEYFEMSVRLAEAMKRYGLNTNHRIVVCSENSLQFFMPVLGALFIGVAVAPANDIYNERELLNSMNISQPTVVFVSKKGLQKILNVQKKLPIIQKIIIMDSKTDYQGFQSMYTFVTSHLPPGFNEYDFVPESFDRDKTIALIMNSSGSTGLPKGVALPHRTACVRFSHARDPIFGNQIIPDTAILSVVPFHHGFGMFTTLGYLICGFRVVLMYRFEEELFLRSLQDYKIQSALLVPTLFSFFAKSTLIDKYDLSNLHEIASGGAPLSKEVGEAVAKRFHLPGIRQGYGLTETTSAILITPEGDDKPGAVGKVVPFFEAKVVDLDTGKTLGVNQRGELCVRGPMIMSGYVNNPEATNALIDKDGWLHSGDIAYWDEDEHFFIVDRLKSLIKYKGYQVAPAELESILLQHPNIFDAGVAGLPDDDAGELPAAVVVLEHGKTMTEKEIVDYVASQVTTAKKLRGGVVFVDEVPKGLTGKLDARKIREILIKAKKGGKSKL
Four uL of substrate mix (final concentration, 50 mM imidazole pH 7.2, 50 mM KCl, 7 mM MgCl2, 10 uM ATP, 0.01% Tween 20, 0.05% BSA) was dispensed into white 1536 well plates. Twenty-three nL of compound was delivered by a pin tool and 2 uL of luciferase detector mix (PKLight, Cambrex) was added. Following 8-minute incubation at ambient temperature, luminescence was measured by a ViewLux (Perkin Elmer) at 5 seconds exposure/plate.
For orientation: In qHTS, concentration-response curves come from the screen itself.
Turning to `COc1ccc(NC(=O)Nc2cccc3cccnc23)cc1`, the Potency was 5.01 µM (active).

Take `c1ccc(CN2CC[C@@]3(CCCNC3)C2)cc1`: the activity change, negative = inhibition is 0.194% [at 11.4 µM]. Take `Cc1cccc([C@H](C)c2cnc[nH]2)c1C`: the “activity change, negative = inhibition” value was -0.831%. On to `CC[C@]1(O)C(=O)OCc2c1cc1n(c2=O)Cc2cc3ccccc3nc2-1`, for which the activity change, negative = inhibition was 1.26% [at 11.4 µM]. Consider `CC(C)(c1ccc(OC[C@@H]2CO2)cc1)c1ccc(OC[C@H]2CO2)cc1`, for which the “activity change, negative = inhibition” value is 2.01%.
